Shown is part of a subset that was picked to be rich in hits.
RORgamma inh – inhibitors of mouse ROR gamma transcriptional activity | P51450 | Drosophila S2 Gal4-RORgamma UAS-luciferase reporter, 20 h | Potency, µM (series often up to 53.6 µM), most hits filed as inhibitors | 310,000 tested, 5.4% active | AID 2551; further: nearly all actives have a fitted effect of over 60% in size
Target sequence (P51450 whole entry, looked up, the tested form may be a part): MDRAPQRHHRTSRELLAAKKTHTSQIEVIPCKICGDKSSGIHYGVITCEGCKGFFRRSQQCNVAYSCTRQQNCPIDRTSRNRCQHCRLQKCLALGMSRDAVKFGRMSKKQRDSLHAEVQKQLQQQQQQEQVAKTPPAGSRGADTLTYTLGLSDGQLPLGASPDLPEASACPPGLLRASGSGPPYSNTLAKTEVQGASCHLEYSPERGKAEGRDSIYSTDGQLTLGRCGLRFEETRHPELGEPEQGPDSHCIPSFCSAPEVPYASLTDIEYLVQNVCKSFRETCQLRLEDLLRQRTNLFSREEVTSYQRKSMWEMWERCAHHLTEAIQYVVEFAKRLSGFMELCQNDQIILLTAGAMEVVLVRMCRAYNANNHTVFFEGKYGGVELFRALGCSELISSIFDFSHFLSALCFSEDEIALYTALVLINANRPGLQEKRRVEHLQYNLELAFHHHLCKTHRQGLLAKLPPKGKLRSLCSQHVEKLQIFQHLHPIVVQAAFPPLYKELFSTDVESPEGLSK
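Using a luciferase readout, inhibitors were identified by reduced reporter activity in Drosophila cells coexpressing a copper-inducible Gal4–ROR gamma fusion and UAS-driven Photinus luciferase, incubated 20 hr after 700 uM copper sulfate.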
ERG-DNA inh – ERG Ets/DNA interaction inhibition; P11308; fluorescence polarization, His-ERG Ets domain / labelled DNA; Potency, µM (series often up to 76.9 µM), hits mostly inhibitors; 370,000 tested, 0.028% active; AID 624246; active means well fitted inhibition curve with a large enough effect in the polarisation, with a control signal flat; inconclusive means small, poorly fitted or top-dose-only effect, or effect the other way, or a change in a side signal; inactive means no such curve, though single readings can be large or run the other way; the % refers to the polarisation;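 further: polarization taken with two DNA probes labelled with fluorescein and Texas red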
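His-tagged ERG Ets domain (1 uM in the protein solution; 300mM KCl, 50mM Tris-HCl, 1mM EDTA, 1mM DTT, pH 7.5) received compound, then a probe mix of 5 nM fluorescein-DNA and 100nM Texas-615-DNA. Fluorescence polarization was read for both dyes.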
a7 integrin act – integrin-mediated muscular dystrophy alleviation activation. alpha7betagal myoblasts, beta-gal FDG fluorescence, 48 h. AID 624291. 350,000 tested, 0.064% active. Potency, µM (doses to about 38.3 µM), actives largely listed as activators; further: nearly all actives have a fitted effect of over 60% in size
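alpha7betagal+/- myoblasts (passage 13, 250/well) treated 48 h at 37C with compounds at 1:260 dilution of DMSO stock. Lysed, then beta-galactosidase activity read as FDG fluorescence (ex 480/em 540) after 30 min, with pre-read for autofluorescence.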
Giardia kill – kills Giardia lamblia. Giardia lamblia trophozoite viability. activity change, % at 7.66 µM, hits read low. 340,000 tested, 0.15% active. AID 540267; in the data active means activity change below about -80%; inconclusive means between about -30% and that limit;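 further: parasites exposed to compound for two days anaerobically before the ATP read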
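Anaerobic 48 hrs incubation at 37 deg C of 100 trophozoites/well with test compounds; ATPLite 1-Step luminescence, 15-30 min RT, reports cellular ATP as viability.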
Gal4-VP16 FLuc – inhibits Gal4-VP16 luciferase reporter, ROR gamma counter-screen; Drosophila S2 Gal4-VP16 UAS-luciferase, luminescence, 20 h; Potency, µM (series often up to 53.6 µM), usual class: inhibitors; 310,000 tested, 3.5% active;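 further: Gal4-VP16 expression switched on by copper sulfate through the metallothionein promoter; nearly all actives have a fitted effect of over 50% in size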
Each line names hits and unclear results; the compound was inactive in the other large screens. Unless noted, the call rests on the fitted dose curve; in most records, active means well fitted curve in the direction sought with a large enough effect; inconclusive means small, poorly fitted or top-dose-only effect, or another doubt; inactive means no such curve, though single readings can be large; an effect the other way counts as inactive or inconclusive.

CCNc1nc(NC(C)(C)C)nc(N2CCCCC2)n1	RORgamma inh inconclusive, ERG-DNA inh inconclusive, Gal4-VP16 FLuc inconclusive
O=C(CN1CCN(Cc2ccccc2Cl)C1=O)NCc1ccccc1Cl	none (no result: RORgamma inh, a7 integrin act, Giardia kill, Gal4-VP16 FLuc)
O=C(Nc1ccccc1C(=O)O)c1ccccc1	none (no result: ERG-DNA inh)
COc1cccc(CN2CCCN(CC(=O)Nc3ccc4c(c3)OCCO4)S2(=O)=O)c1	none (no result: RORgamma inh, a7 integrin act, Giardia kill, Gal4-VP16 FLuc)
O=C(Nc1cc(S(=O)(=O)N2CCCCC2)ccc1N1CCCCC1)C1CC1	none
CCC1=NN(C(=O)c2ccccc2O)C(O)(c2ccccc2)C1 (centres undefined)	RORgamma inh 5µM, Gal4-VP16 FLuc 7.9µM
O=C(c1ccccc1)c1cc(-c2ccccc2)on1	RORgamma inh inconclusive, Gal4-VP16 FLuc 11µM
COc1ccccc1OC(=O)c1cc(Cl)nc2ccccc12	none (no result: ERG-DNA inh)
CCCNC(=O)CCC(=O)Nc1ncc(-c2ccc(C)cc2)n1C	RORgamma inh 3.5µM, Gal4-VP16 FLuc 5.6µM
O=C(CNC(=O)c1ccc(Br)o1)NNC(=O)c1ccccc1	none (no result: RORgamma inh, Gal4-VP16 FLuc)
CC(=O)OC[C@@H]1O[C@@H](O/N=C2/C[C@@H](O)[C@@H](O)[C@@H]3[C@@H]4C(=O)N([C@@H](C)c5ccccc5)C(=O)[C@H]4CC[C@@H]23)[C@H](OC(C)=O)[C@H](OC(C)=O)[C@@H]1OC(C)=O	none (no result: ERG-DNA inh, a7 integrin act, Giardia kill)
O=C(NC(=S)Nc1nc2ccccc2s1)c1ccco1	RORgamma inh 0.89µM, Giardia kill inconclusive, Gal4-VP16 FLuc 1.3µM
CCOC(=O)c1nn(-c2ccccc2)c(C(=O)OCC)c1N	RORgamma inh 1.3µM
O=C(NC(=S)Nc1cc(C(F)(F)F)ccc1N1CCOCC1)c1sc2ccccc2c1Cl	RORgamma inh 2.2µM, Gal4-VP16 FLuc 4µM
CCc1nnc(NC(=O)CSc2nnc(COc3ccccc3)n2-c2ccc(C)cc2)s1	none
Cc1ccnc(NC(=O)Nc2ccc(F)cc2)c1	RORgamma inh inconclusive
CC(C)CC(=O)NC(=S)Nc1nc(-c2ccccc2)cs1	RORgamma inh 6.3µM, Gal4-VP16 FLuc 5.6µM
COc1cc(OC)c(NC(=O)c2nn(C)c3c2COc2ccccc2-3)cc1Cl	none (no result: RORgamma inh, a7 integrin act, Giardia kill, Gal4-VP16 FLuc)
O=C(NC(=S)Nc1ccccc1Cl)c1ccco1	RORgamma inh 13µM, Gal4-VP16 FLuc inconclusive
Cc1cccc(C)c1NC(=O)NC1(C(=O)N2CCCCC2)CCCCC1	none
COc1ccc(CCNS(=O)(=O)c2ccc(N3CCCC3=O)cc2)cc1	none (no result: RORgamma inh, Gal4-VP16 FLuc)
C#CCNC(=O)C1=C[C@H](c2ccc(Br)cc2)C[C@H](OCCCCO)O1	none
Cc1cc(C)n(-c2nc(NC(C)(C)C)nc(NC(C)(C)C)n2)n1	RORgamma inh 2µM, Gal4-VP16 FLuc inconclusive
CCc1nc(NC(C)C)c2oc3ccccc3c2n1	RORgamma inh 13µM
O=C(CNC(=S)NC(=O)c1ccc(Br)o1)c1ccccc1	RORgamma inh 13µM, Gal4-VP16 FLuc inconclusive
Cc1nc(NC(=O)c2ccco2)sc1C(=O)O	RORgamma inh 7.1µM, Gal4-VP16 FLuc 11µM
CC(=O)N(C)c1ccc(C(O)(C(F)(F)F)C(F)(F)F)cc1	RORgamma inh 13µM, a7 integrin act inconclusive
CC(Sc1nc2ccccc2s1)C(=O)Nc1nnc(C(C)C)s1 (centres undefined)	RORgamma inh 2.8µM, Gal4-VP16 FLuc inconclusive
COc1ccc(C(=O)N/N=C/c2ccccn2)cc1OC	RORgamma inh inconclusive, Gal4-VP16 FLuc inconclusive
CC1CCN(c2ccc(NC(=S)NC(=O)c3ccco3)cc2)CC1	RORgamma inh 3.2µM, Gal4-VP16 FLuc 7.1µM
CCn1c(SCC(=O)NNC(=S)Nc2ccc(C)cc2)nnc1-c1ccc(Cl)cc1	RORgamma inh 3.55µM, Gal4-VP16 FLuc 1.41µM
CCOc1cc(CNCC(C)C)c(Cl)cc1OCC(=O)Nc1ccccc1	none
Cc1ccccc1OCC(=O)N/N=C/c1ccccn1	RORgamma inh 14µM
COc1ccc(-n2nnnc2/C=C\Nc2ccc(C)cc2)cc1	none
Cc1nc2ccccc2n1C1CC(=O)N(Cc2ccccc2)C1=O (centres undefined)	Gal4-VP16 FLuc 6.3µM
O=C(NN=C1CCCCCC1)c1ccc(Cl)s1	RORgamma inh inconclusive, a7 integrin act inconclusive, Gal4-VP16 FLuc 13µM
Cc1nc([N+](=O)[O-])cn1-c1nc2ccccn2c1[N+](=O)[O-]	Giardia kill -88
Cc1ccc(-c2nc3ncccc3o2)cc1NC(=O)c1ccc(-c2ccc(Cl)cc2)o1	none (no result: RORgamma inh, a7 integrin act, Giardia kill, Gal4-VP16 FLuc)
Cc1noc(C)c1COc1ccccc1C(=O)NC(C)c1ccc(F)cc1 (centres undefined)	none (no result: RORgamma inh, Gal4-VP16 FLuc)
CCCN(CCC)S(=O)(=O)c1ccc(C(=O)Nc2nnc(CSC)o2)cc1	RORgamma inh 0.89µM, Gal4-VP16 FLuc 1.3µM
Cc1ccc(N=Cc2cc(Cc3ccccc3Cl)cc([N+](=O)[O-])c2O)c(O)c1	RORgamma inh 6.31µM, Gal4-VP16 FLuc 4.47µM
N#C/C(=C\c1ccco1)c1nc2ccccc2s1	Gal4-VP16 FLuc inconclusive
CCCN(Cc1nnc(-c2ccccc2Cl)o1)C(=O)c1cccc(S(=O)(=O)N2CCOCC2)c1	none
CCC(Sc1ccccn1)C(=O)Nc1cccc([N+](=O)[O-])c1 (centres undefined)	RORgamma inh 16µM, Gal4-VP16 FLuc inconclusive
CSCc1nc2scc(-c3ccccc3)c2c(=O)[nH]1	none
CN(CC1CCCO1)S(=O)(=O)c1ccc(C(=O)Nc2nc(-c3ccccn3)cs2)cc1 (centres undefined)	RORgamma inh 7.9µM, Gal4-VP16 FLuc 11µM
O=C(CN1C(=O)c2ccccc2S1(=O)=O)NCc1cccs1	none
CCSCCc1nnc(NC(=O)Nc2cccc(C(F)(F)F)c2)s1	RORgamma inh inconclusive, Gal4-VP16 FLuc 17.8µM
COc1ccc(CNc2nc3ccccc3n2CCN2CCCCC2)cc1	RORgamma inh 16µM
Cc1ccc(NC(=O)c2sc3ncnc(N(C)C4CCCCC4)c3c2C)cc1	none (no result: RORgamma inh, a7 integrin act, Giardia kill, Gal4-VP16 FLuc)
CCC(=O)NC(c1ccc(OC)cc1)c1cc(Cl)c2cccnc2c1O (centres undefined)	none
CCCCCC(=O)N(O)C1CC(=O)N(c2ccccc2)C1=O (centres undefined)	RORgamma inh 16µM, Gal4-VP16 FLuc 7.1µM
CCC(=O)N1CCc2cc(S(=O)(=O)NCCC(=O)NC(C)c3ccccc3)ccc21 (centres undefined)	none (no result: RORgamma inh, a7 integrin act, Giardia kill, Gal4-VP16 FLuc)
c1ccc2c(c1)OCC(CNc1ncnc3sccc13)O2 (centres undefined)	RORgamma inh inconclusive, Gal4-VP16 FLuc 0.501µM
CCC12CN3CC(CC)(CN(C1)C3c1c[nH]c3ccccc13)C2=O (centres undefined)	none (no result: RORgamma inh, a7 integrin act, Giardia kill, Gal4-VP16 FLuc)
CO[C@@H]1COC(=O)C/C=C\[C@H](C)COC(=O)[C@H](C)NC(=O)C/C=C\[C@H]1C	none (no result: ERG-DNA inh, a7 integrin act, Giardia kill)
O=C(CSc1nnnn1-c1cccc(Cl)c1)Nc1ccc2c(c1)CCC2	RORgamma inh inconclusive, Gal4-VP16 FLuc 8.91µM (no result: ERG-DNA inh, a7 integrin act, Giardia kill)
COc1ccc(-c2n[nH]c(C)c2-c2cnn(-c3ccccc3)c2)c(O)c1	Gal4-VP16 FLuc inconclusive
CCCCN(CC)S(=O)(=O)c1ccc(C(=O)Nc2nnc(-c3ccccc3Cl)o2)cc1	RORgamma inh inconclusive, Gal4-VP16 FLuc 0.79µM (no result: ERG-DNA inh, a7 integrin act, Giardia kill)
CCn1nc(C(=O)Nc2nc3ccccc3[nH]2)c2ccccc2c1=O	RORgamma inh 11µM, a7 integrin act inconclusive, Gal4-VP16 FLuc inconclusive
O=C(Cc1ccccc1)NN1C(=O)/C(=C/c2ccccc2C(=O)O)SC1=S	a7 integrin act inconclusive, Giardia kill inconclusive

Compound activity from PubChem.
